From PubChem BioAssay (NCATS) come the findings set out here.

“And” between values parts separate entries of the source, which are not always exact repeats. Equal values may be shown once. Inconclusive results are not listed. The source holds several records for some structures; these can differ, active in one and inactive in another. The source made the active and inactive calls. Calls come from the whole dose curve; as a rule, active = well fitted inhibition curve with a large enough effect; inconclusive = small, poorly fitted or top-dose-only effect; inactive = no such curve, though single readings can be large or run the other way.
% is set by controls: 0 for no effect and ±100 for the full control effect; potency is the fitted concentration of half-maximal effect.

A short description of the assay: Confirmatory qHTS for small molecule stabilizers of the endoplasmic reticulum resident proteome: Secreted ER Calcium Modulated Protein (SERCaMP) assay (AID 1508628). Note: nearly all actives have a fitted effect of over 40% in size. Particulars: SERCaMP secreted luciferase ER calcium/proteostasis reporter; series mostly up to 76.3 µM; activity change, negative = decrease: at the top concentration. An excerpt: Assay Provider: Brandon K. Harvey Ph.D.
National Institute on Drug Abuse, National Institutes of Health, Baltimore, MD
Endoplasmic reticulum (ER) dysregulation is associated with human pathologies including neurodegenerative, cardiovascular, muscular, and diabetic conditions. Maintenance of ER calcium is critical for functions of the ER and its depletion can lead to loss of ER resident proteins, in a process termed exodosis. Therapeutic compounds capable of attenuating the redistribution of ER proteins under pathological conditions may slow or stop disease progression. To identify such compounds, we performed a quantitative high-throughput screen (qHTS) using the SERCaMP assay, which monitors secretion of ER resident proteins triggered by calcium depletion.
SERCaMP was initially developed as a reporter of ER calcium homeostasis using a Gaussia luciferase with a modified signal peptide and carboxy-terminus (GLuc-SERCaMP), modifications that confer secretion of the reporter in response to ER calcium depletion (Henderson et al., 2014). The assay was used to screen 9,501 compounds, including a collection of drugs approved by the FDA (US), EMA (EU), NHI (Japan), and HC (Canada) regulatory agencies (Huang et al., 2011). Since the SERCaMP reporter reflects the exodosis phenomenon (Trychta et al., 2018a), compounds identified in the screen have the potential to prevent exodosis by different mechanisms such as stabilizing ER calcium or augmenting ERS retrieval.
1. Henderson, M.J., Wires, E.S., Trychta, K.A., Richie, C.T., and Harvey, B.K. (2014). SERCaMP: a carboxy-terminal protein modification that enables monitoring of ER calcium homeostasis. Mol Biol Cell 25, 2828-2839.
2. Huang, R., Southall, N., Wang, Y., Yasgar, A., Shinn, P., Jadhav, A., Nguyen, D.T., and Austin, C.P. (2011). The NCGC pharmaceutical collection: a comprehensive resource of clinically approved drugs enabling repurposing and chemical genomics. Sci Transl Med 3, 80ps16.
3. Trychta, K.A., Back, S., Henderson, M.J., and Harvey, B.K. (2018a). KDEL Receptors Are Differentially Regulated to Maintain the ER Proteome under Calcium Deficiency. Cell Rep 25, 1829-1840 e1826.
SEQUENCE No. (1, 2, 3, etc.); […] (e.g., Cells, Incubation, Reagent, etc.); VALUE and DESCRIPTION.
1; Reagent; 5 uL; 1000 SH-SY5Y cells per wells
3; Compound; 23 nL; Control inhibitor / compound library
5; Reagent; 100 nM; Thapsigargin
7; Reagent; 1 uL; 0.5x coelenterazine
8; Detection; Luminescence; ViewLux imaging system
NOTES (numbers refer to sequence above)
1; SH-SY5Y human neuroblastoma cells stably expressing GLuc-SERCaMP (SH-SY5Y-GLuc-ASARTDL) cells were seeded in 1,536 well white tissue culture treated plates (Corning, Cat# 7464) in DMEM-high glucose-sodium pyruvate (ThermoFisher Scientific, Cat #10569) supplemented with 10% bovine growth serum (Hyclone), 10 U/ml penicillin (Gibco), 10 ug/ml streptomycin (Gibco), and 20 mM HEPES.
2; Assay plates were incubated for 5 hour at 37C in a humidified incubator containing 5% CO2.
3; qHTS libraries (23 nl, final concentrations of 1.53 uM, 7.67 uM, 38.3 uM) or controls (neutral control: DMSO, positive control: dantrolene) were added using a Kalypsis pin-tool Robotic System equipped with 1536 pinheads.
4; Cells were then incubated for 16 hours at 37C, 5% CO2.
5; Thapsigargin was added at 100 nM to deplete ER calcium stores.
6; Cells were incubated for 4 hour (37 °C, 5% CO2)
7; Gaussia luciferase in the medium was measured by adding 1 ul of 0.5x coelenterazine (final concentration 0.07x) prepared in Gaussia Luciferase Glow Assay Buffer (Pierce), without addition of the Cell Lysis Buffer Reagent.
8; Luminescence was measured using a ViewLux […] CCD imaging system (Perkin Elmer) equipped with clear filters. […] The same controls were also used for the calculation of the Z' factor, a measure of assay quality control, as previously described (Zhang et al., 1999). […]
A general note: Quantitative high-throughput screening tests each substance at several concentrations.
`CC(C)C[C@H]1C(=O)N2CCC[C@@H]2[C@]2(O)O[C@](NC(=O)[C@@H]3C=C4c5cccc6[nH]c(Br)c(c56)C[C@H]4N(C)C3)(C(C)C)C(=O)N12`: the Potency is 10 µM (active).
On the same count and under the same terms, the figure for `CCOC(=O)NC[C@H](Cc1ccc(OCCc2nc(-c3ccccc3)oc2C)cc1)N/C(C)=C\C(=O)c1ccc(C(F)(F)F)cc1` is 31.6 µM (active).
Turning to `N[C@@H](Cc1cc(CP(=O)(O)O)cc(-c2ccccc2Cl)c1)C(=O)O`, the “activity change, negative = decrease” value is 7.99% (inactive).
Still for that read-out and setting: the value for `Oc1cc2c(cc1O)[C@H](c1ccccc1)CNCC2` was -29% (inactive); that for `N=C(CC(O)COc1ccccc1-c1ccccc1)N1CCCCC1` (stereo unspecified) was 205% (inactive).
Consider `CCCCCCCCCCCCCCCC(=O)OC(CO)CO`, for which the “activity change, negative = decrease” value was 39.5% (inactive).
Consider `COc1ccc(Cl)cc1N=Nc1ncc[nH]1`, for which the Potency is 35.5 µM (active).
In the case of `COc1ccc(NS(=O)(=O)c2ccc(I)cc2)cc1N1CCN(C)CC1`, the Potency was 7.94 µM (active).
In the case of `Cc1cc(C)c(N(Cc2ccccc2)S(=O)(=O)c2ccc(OCCNC(=O)c3cc4ccccc4o3)cc2)c(C(=O)NO)c1`, the “activity change, negative = decrease” value is 17.4% (inactive).
In the case of `CS(=O)(=O)CCNCc1nc(-c2ccc3ncnc(Nc4ccc(OCc5cccc(F)c5)c(Cl)c4)c3c2)cs1`, the “activity change, negative = decrease” value is 2.23% (inactive).
As to `Oc1ccc(Nc2nc(-c3ccc(Cl)cc3)cs2)cc1`, the Potency was 2 µM (active).
For `C[C@@H](NCc1cc(Br)cc2[nH]c(=O)c(=O)[nH]c12)P(=O)(O)O`, the “activity change, negative = decrease” value is -2.91% (inactive).
Take `CCOC(=O)c1c(C)[nH]c2ccc3c(c12)CN1CCc2cc(OC)ccc2[C@@H]1O3`: the “activity change, negative = decrease” value is 22.4% (inactive).
Consider `COc1cccc(CCc2ccccc2OCC[C@@H]2C[C@@H](O)CN2C)c1`, for which the “activity change, negative = decrease” value is 170% (inactive).
`C=C[C@H]1CN2CCC1C[C@@H]2C(O)c1ccnc2ccc(OC)cc12` (stereo partly specified): the Potency is 39.8 µM (active) and inactive.
Same read-out and setting: the figure for `COc1ccc(CCN(C)CCC[C@@](C#N)(c2ccc(OC)c(OC)c2)C(C)C)cc1OC` is 12.6 µM (active).
For the compound `CN(Cc1ccccc1)C(=O)[C@H](Cc1ccc2ccccc2c1)NC(=O)[C@@H]1CCCN1C(=O)Nc1ccccc1[N+](=O)[O-]`, the Potency is 10 µM (active).
Consider `N[C@@H](CCS(=O)O)C(=O)O`, for which the “activity change, negative = decrease” value was -11.6% (inactive).
As for `COc1ccc(C2Sc3ccccc3N(CCN(C)C)C(=O)[C@@H]2OC(C)=O)cc1` (stereo partly specified), the Potency was 31.6 µM (active) and inactive.
On the same count and under the same terms, the figure for `CN(C)C/C=C(\c1ccc(Br)cc1)c1cccnc1` is 44.7 µM (active); for `CN1C[C@H](C(=O)N[C@]2(C)O[C@@]3(O)[C@H]4CCCN4C(=O)[C@H](Cc4ccccc4)N3C2=O)C[C@H]2c3cccc4[nH]cc(c34)C[C@@H]21` it is 25.1 µM (active).
Regarding `NC(=NC1C2CC3CC(C2)CC1C3)Nc1ccc(I)cc1` (stereo unspecified), the “activity change, negative = decrease” value is 124% (inactive).
Regarding `CNc1cc2c(Nc3cccc(Br)c3)ncnc2cn1`, the Potency was 2 µM (active).
On the same count and under the same terms, the value for `CSc1ccc2c(c1)[C@H](N1CCN(C)CC1)Cc1ccccc1S2` was 7.94 µM (active); that for `C=C[C@@]1(C)CC(=O)[C@@]2(O)[C@@]3(C)[C@@H](O)CCC(C)(C)[C@@H]3[C@H](OC(=O)CCN(C)C)[C@H](OC(C)=O)[C@@]2(C)O1` was 14.1 µM (active).
Consider `COc1cc(-c2ccc(N=Nc3ccc4c(S(=O)(=O)O)cc(S(=O)(=O)O)c(N)c4c3O)c(OC)c2)ccc1N=Nc1ccc2c(S(=O)(=O)O)cc(S(=O)(=O)O)c(N)c2c1O`, for which the Potency is 28.2 µM (active).
Consider `O=S(=O)(c1cccc2cnccc12)N1CCNCC1`, for which the “activity change, negative = decrease” value was -14.1% (inactive).
In the case of `N#Cc1cc2c(OCC(O)CN3CCN(C(c4ccccc4)c4ccccc4)CC3)cccc2[nH]1` (stereo unspecified), the Potency was 3.98 µM (active) and inactive.
As for `CCN(CC)CCCCN1c2ccccc2Oc2ccc(Cl)cc21`, the “activity change, negative = decrease” value is 232% (inactive).
In the case of `O=Nc1c(-c2c(O)[nH]c3ccccc23)[nH]c2ccccc12`, the Potency is 28.2 µM (active) and 4.47 µM (active).
Consider `O=C(O)C1NCCN(C(=O)c2ccc3c(ccc4ccccc43)c2)C1C(=O)O` (stereo unspecified), for which the “activity change, negative = decrease” value was 5.46% (inactive).
